Source: PubChem BioAssay (National Center for Advancing Translational Sciences (NCATS))
The list is not random: actives were taken first. Their share in the collection is about 0.43%.
N370S GC mod: N370S glucocerebrosidase modulation, Gaucher chaperone candidate | N370S GC spleen homogenate, 4MU-glucoside fluorescence | Potency, µM (doses to about 59.4 µM), for inactives: top-dose activity change, negative = inhibition, actives largely listed as inhibitors | 330,000 compounds, 0.092% hits;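 further: potency means the concentration at half of the fitted maximal effect; 0% = full enzyme activity and -100% = no enzyme basal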
aGlu spleen mod: lysosomal alpha-glucosidase (human) modulation | Potency, µM (series often up to 79.9 µM), inactives show top-dose activity change, negative = inhibition, usual class: inhibitors | P10253 | human spleen homogenate, 4-MU-alpha-glucoside fluorescence | 240,000 compounds, 0.006% hits;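 further: potency means the concentration at half of the fitted maximal effect; 0% = enzyme with vehicle and -100% = no enzyme basal signal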
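Human spleen homogenate (1 ug) incubated with compounds and 1 mM 4-methylumbelliferyl-alpha-D-glucopyranoside in pH 5.0 citrate/phosphate buffer, 37 C, 40 min. Stopped at pH 10; 4-MU fluorescence (Ex 365/Em 440 nm); AC50 by Hill fit.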
GAA glycogen mod: GAA glycogen-cleavage inhibition or activation; Potency, µM (series often up to 76.4 µM), inactives show top-dose activity change, negative = inhibition, usual class: inhibitors; P10253; AID 2100; recombinant GAA, glycogen substrate, Amplex Red glucose oxidase fluorescence; 300,000 compounds, 0.38% hits;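 further: potency means the concentration at half of the fitted maximal effect; 0% = full enzyme reaction and -100% = no-enzyme basal signal; the screen sought inhibitors and activators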
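Recombinant human alpha-glucosidase (4 nM final) hydrolysed bovine liver glycogen (30 ug) for 40 min at 37 C in pH 5.0 citrate/phosphate with 0.01% Tween-20. Released glucose detected by glucose oxidase/Amplex Red, Ex 573/Em 610 nm. Compounds up to 77 uM; AC50 from Hill fits.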
GAA inh: inhibitors of human lysosomal alpha-glucosidase. Potency, µM (top dose mostly 76.9 µM), inactives show at the highest dose activity change, negative = inhibition, actives largely listed as inhibitors. purified human GAA, 4-MU-alpha-glucoside fluorescence. P10253. AID 1466. 200,000 compounds, 0.005% hits;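 further: potency means the concentration at half of the fitted maximal effect; plate controls were uninhibited enzyme wells for no effect and no-enzyme background for full effect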
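Endpoint fluorogenic read: 20 min room-temperature reaction of 4 nM human alpha-glucosidase with 400 uM 4-methylumbelliferyl-alpha-D-pyranoside, pH 5.0, quenched with 1M NaOH/1M glycine pH 10. AC50 from Hill modeling.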
GLA spleen mod: inhibits or activates alpha-galactosidase in human spleen homogenate; 240,000 compounds, 0.008% hits; Potency, µM (highest dose often 80 µM), inactives show at the top dose activity change, negative = inhibition, most hits filed as inhibitors; AID 2107; human spleen homogenate, 4MU-alpha-Gal fluorescence, 40 min;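 further: potency means the concentration at half of the fitted maximal effect; 0% = enzyme with vehicle and -100% = no enzyme basal signal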
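Human spleen homogenate (1 ug) as enzyme source, 4-methylumbelliferyl-alpha-D-galactopyranoside 1 mM final, citrate/phosphate pH 5.0 with 0.01% Tween-20. Compounds 40 min at 37C, NaOH/glycine stop; fluorescence Ex 365/Em 440, Hill-fit AC50.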
GLA inh pH 4.5: blocks human alpha-galactosidase A at pH 4.5. P06280. purified enzyme, 4-MU-alpha-Gal fluorescence, pH 4.5. activity change, negative = inhibition, % at 105 µM. 230,000 tested, under 10 active;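 further: 0% = full activity with enzyme and -100% = basal without enzyme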
Target sequence (P06280 whole entry, looked up): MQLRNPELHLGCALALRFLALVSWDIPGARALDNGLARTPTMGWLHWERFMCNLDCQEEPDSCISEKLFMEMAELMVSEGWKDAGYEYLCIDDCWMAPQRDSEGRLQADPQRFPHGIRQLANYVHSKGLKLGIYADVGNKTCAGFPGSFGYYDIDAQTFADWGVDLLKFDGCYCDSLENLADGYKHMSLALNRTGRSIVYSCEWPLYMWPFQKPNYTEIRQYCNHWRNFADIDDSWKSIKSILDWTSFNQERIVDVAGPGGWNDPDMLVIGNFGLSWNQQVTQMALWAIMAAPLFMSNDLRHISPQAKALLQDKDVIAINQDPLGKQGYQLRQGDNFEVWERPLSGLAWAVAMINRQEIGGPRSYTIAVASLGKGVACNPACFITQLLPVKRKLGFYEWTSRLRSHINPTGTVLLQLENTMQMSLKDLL
* hit, by the source's call; [ ] = dose if it differs, or a comment. The call rests on the fitted dose curve; in most records, active means well fitted curve in the direction sought with a large enough effect; inconclusive means small, poorly fitted or top-dose-only effect, or another doubt; inactive means no such curve, though single readings can be large; an effect the other way counts as inactive or inconclusive.

Screening CC(=O)Oc1ccc(-c2csnn2)cc1 returned N370S GC mod 4%, aGlu spleen mod 9%, GAA glycogen mod -8%, GAA inh 1%, GLA spleen mod 4% and GLA inh pH 4.5 -9.
CCOc1ccc(Nc2nc(Cc3nnc(SCC(=O)NCC4CCCO4)n3C)cs2)cc1 (centres undefined) was read as N370S GC mod 4%, aGlu spleen mod -8%, GAA glycogen mod 11µM*, GAA inh -3%, GLA spleen mod -7% and GLA inh pH 4.5 8.
For O=C(c1ccncc1)c1ccc(N2CCN(C3CC(=O)N(Cc4cccs4)C3=O)CC2)cc1 (centres undefined) the results were N370S GC mod 1%, aGlu spleen mod -5%, GAA glycogen mod -7%, GAA inh 1%, GLA spleen mod 1% and GLA inh pH 4.5 -5.
For Nc1ccc2nc(N3CCOCC3)sc2c1 the results were N370S GC mod 0%, aGlu spleen mod 2%, GAA glycogen mod 6.3µM*, GAA inh -3%, GLA spleen mod 1% and GLA inh pH 4.5 -6.
Nc1nc(N2CCN(C(c3ccccc3)c3ccccc3)CC2)n[nH]1 was read as N370S GC mod -7%, aGlu spleen mod -2%, GAA glycogen mod inconclusive, GAA inh 4%, GLA spleen mod 4% and GLA inh pH 4.5 1.
CCOC(=O)C1CCCN(C(=S)Nc2ccc(Nc3ccccc3)cc2)C1 (centres undefined) was read as N370S GC mod 5%, aGlu spleen mod -11%, GAA glycogen mod 40µM*, GAA inh -14%, GLA spleen mod 7% and GLA inh pH 4.5 -6.
For Cc1cc(NC(=O)NC2(C(F)(F)F)Oc3ccc(Cl)cc3O2)no1 (centres undefined) the results were N370S GC mod -6%, aGlu spleen mod -2%, GAA glycogen mod 7.1µM*, GAA inh -1%, GLA spleen mod -4% and GLA inh pH 4.5 -3.
CCOc1ccc(S(=O)(=O)Nc2ccccc2SC)cc1 was read as N370S GC mod -1%, aGlu spleen mod -6%, GAA glycogen mod 1%, GAA inh -6%, GLA spleen mod -7% and GLA inh pH 4.5 -5.
`CC1CCCC(NC(=O)c2ccncc2)C1C` (centres undefined) gave N370S GC mod -3% and GAA glycogen mod 13%[76.3 µM].
Screening COc1ccc(C2=Nn3c(nnc3-c3ccc(OC)c(OC)c3)SC2)cc1OC returned N370S GC mod 3%, aGlu spleen mod -3% and GLA spleen mod 11%.
`CC(C)COc1ccc(C(=O)N(Cc2ccc(N(C)C)cc2)Cc2ccco2)cc1` gave GAA glycogen mod -18%[76.3 µM].
`Cc1cccc(NC(=S)N(CCCN2CCOCC2)Cc2cn(C)c3ccccc23)c1` gave N370S GC mod 7.9µM*, aGlu spleen mod -8%, GAA glycogen mod 6%, GAA inh 0%, GLA spleen mod -7% and GLA inh pH 4.5 5.
C#CCOCCOCCOCCNc1nc(N2CCN(C(=O)CCCCCCCCCCNC(=O)Cn3cc(C[C@@H](C)O)nn3)CC2)nc(N2CCN(C(=O)CCCCCCCCCCNC(=O)Cn3cc(C[C@@H](C)O)nn3)CC2)n1 was read as N370S GC mod -27%.
Screening COc1cc(C(C(=O)NC(C)(C)C)N(C(=O)CNC(=O)c2cccs2)c2ccccc2)cc(OC)c1OC (centres undefined) returned N370S GC mod 13µM*, aGlu spleen mod 3%, GAA glycogen mod -1%, GAA inh 6%, GLA spleen mod 3% and GLA inh pH 4.5 0.
`Oc1ccccc1N1CCN(c2nc(-c3cccs3)nc3ccccc23)CC1` gave N370S GC mod 4.5µM*, aGlu spleen mod 6%, GAA glycogen mod 40µM*, GLA spleen mod 8% and GLA inh pH 4.5 -2.
Screening CC(=O)OCC(CO)OC(C)=O (centres undefined) (tested in a mixture with another compound) returned N370S GC mod -4%, aGlu spleen mod 1% and GLA spleen mod 9%.
For CCc1ccc(C(=O)c2cn(CC(=O)Nc3cccc(OC)c3)c3cc4c(cc3c2=O)OCO4)cc1 the results were GAA glycogen mod 5%[76.3 µM].
Screening Nc1n[nH]c(-c2ccc(Br)cc2)c1Cl returned N370S GC mod -20%, aGlu spleen mod inconclusive, GAA glycogen mod 13µM*, GAA inh inconclusive, GLA spleen mod 0% and GLA inh pH 4.5 0.
For OCCNc1nc(Nc2ccccc2)nc(Nc2ccccc2)n1 the results were N370S GC mod 11µM*, aGlu spleen mod -2%, GAA glycogen mod 2%, GAA inh -2%, GLA spleen mod -1% and GLA inh pH 4.5 -2.
Screening CCN1c2ccccc2NC2C1C(C(C)=O)C(=O)N2c1ccc(Cl)cc1 (centres undefined) returned N370S GC mod -7%, aGlu spleen mod -21%, GAA glycogen mod 25µM*, GAA inh -4%, GLA spleen mod 0% and GLA inh pH 4.5 -7.
For CC(C)(C)c1cc(C(=S)N2CCN(CCO)CC2)cc(C(C)(C)C)c1O the results were N370S GC mod 18µM*, aGlu spleen mod -15%, GAA glycogen mod -2%, GAA inh -2%, GLA spleen mod -13% and GLA inh pH 4.5 -8.
`S=C(NCc1ccco1)N/N=C/c1ccc(Cl)cc1` gave N370S GC mod 9%, aGlu spleen mod -12%, GAA glycogen mod 11%, GAA inh -2%, GLA spleen mod -9% and GLA inh pH 4.5 3.
Screening C=CC[C@@H]1C=C[C@H](O/N=C(\C)CCN2CCCc3nc(C)c(C)cc32)[C@H](CO)O1 returned N370S GC mod 6%[12.8 µM], aGlu spleen mod 5%[17.4 µM] and GLA spleen mod 2%[17.5 µM].
Cc1ccc(NC(=O)Nc2sc(=S)n(C)c2C)cc1 was read as N370S GC mod -14%, aGlu spleen mod -7%, GAA glycogen mod 25µM*, GAA inh 0%, GLA spleen mod -6% and GLA inh pH 4.5 5.
For CN(C)c1ccc(C(=C2C=CC(=[N+](C)C)C=C2)c2ccc(N(C)C)cc2)cc1 the results were N370S GC mod 3.2µM*, aGlu spleen mod -4%, GLA spleen mod -1% and GLA inh pH 4.5 -7.
For C/C(CC(=O)Nc1cc(Cl)ccc1Cl)=N\NC(N)=S the results were N370S GC mod -2%, aGlu spleen mod -5%, GAA glycogen mod 9.9µM*, GAA inh 1%, GLA spleen mod -12% and GLA inh pH 4.5 1.
For c1ccc2c(-n3ccnc3)nc(-c3ccoc3)nc2c1 the results were N370S GC mod -3%, aGlu spleen mod -7%, GLA spleen mod 4% and GLA inh pH 4.5 3.
COCCNC(=O)C1(C(F)(F)F)C/C(=C\Cc2ccccc2)CCCO1 (centres undefined) was read as N370S GC mod -14%, aGlu spleen mod 5% and GLA spleen mod -5%.
